# Measured values taken from PubChem BioAssay (NCATS).
# Values without a mark were called inactive. Calls follow the shape of the dose curve; as a rule, active = well fitted curve in the direction sought with a large enough effect; inconclusive = small, poorly fitted or top-dose-only effect, or effect the other way, or another doubt; inactive = no such curve, though single readings can be large or run the other way.
# Experiment: Inducers of the Endoplasmic Reticulum Stress Response (ERSR) in human glioma: Validation (AID 504836); also: 0% is about no effect
# Conditions: human glioma cells, ER stress response reporter; series mostly up to 38.3 µM; activation: at the top concentration
# In short: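 ERSR induction read as luciferase luminescence (Bright-Glo, 10 min at room temperature) in stably transfected human U87-MG glioma cells exposed to compounds for 16 h, using GRP78 as sensor.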
row,SMILES,activation [%]
1,C[C@](N)(Cc1ccc(O)cc1)C(=O)O,0.788
2,O=C(O)CCCCCCCC(=O)O,-4.23
3,CCN(CC)C(=O)c1ccc(O)c(OC)c1,-3.7
4,CCCNC(C)C(=O)Nc1ccccc1C (stereo not given),-2.81
5,C[C@@H](O)[C@H]1C(=O)N2C(C(=O)O)=C(SCCN=CN)C[C@H]12,-1.86
6,O=c1[nH]cnc2[nH]ncc12,-2.7
7,NCCS(=O)(=O)O,-1.34
8,COC(=O)[C@@H]1[C@H]2C[C@H]3c4[nH]c5ccccc5c4CCN3C[C@@H]2CC[C@@H]1O,-3.44
9,NC(Cc1ccc(Cl)cc1)C(=O)O (stereo not given),-3.39
10,Cn1c(=O)c2[nH]cnc2n(C)c1=O,-0.235
11,O=c1c(-c2ccc(O)cc2)coc2cc(O)cc(O)c12,-10.6
12,CO[C@@]1(NC(=O)CSCC#N)C(=O)N2C(C(=O)O)=C(CSc3nnnn3C)CS[C@@H]21,-1.98
13,COc1cc(NS(C)(=O)=O)ccc1Nc1c2ccccc2nc2ccccc12,-3.07
14,CCN1CCC[C@H]1CNC(=O)c1c(O)c(Cl)cc(Cl)c1OC,-0.76
15,CCn1cc(C(=O)O)c(=O)c2cc(F)c(N3CCNC(C)C3)c(F)c21 (stereo not given),-0.628
16,COCCOC(=O)C1=C(C)NC(C)=C(C(=O)OC(C)C)C1c1cccc([N+](=O)[O-])c1 (stereo not given),-1.48
17,Nc1ncnc2c1ncn2[C@@H]1O[C@H](CO)[C@@H](O)[C@H]1O,-1.57
18,Nc1ccc(S(=O)(=O)Nc2ccnn2-c2ccccc2)cc1,-2.81

row,SMILES,activation [%]
1,CCCCCN(C)CCC(O)(P(=O)(O)O)P(=O)(O)O,-4.53
2,COc1ccc(C2CNC(=O)C2)cc1OC1CCCC1 (stereo not given),-0.709
3,CC(=O)c1ccc(S(=O)(=O)NC(=O)NC2CCCCC2)cc1,1.16
4,CNCCCC12CCC(c3ccccc31)c1ccccc12,0.453
5,CNCC(O)c1ccc(O)c(O)c1 (stereo not given),-3.67
6,NCCCCCC(=O)O,-1.03
7,C=CC(N)CCC(=O)O (stereo not given),-3.31
8,CCC1(C)CC(=O)NC1=O (stereo not given),-4.67
9,CC(=O)OC(C)C[N+](C)(C)C (stereo not given),-1.78
10,CCn1nc(C(=O)O)c(=O)c2cc3c(cc21)OCO3,-3.52
11,Clc1ccc2nsnc2c1NC1=NCCN1,-4.09
12,CC(=O)OCC1=C(C(=O)O)N2C(=O)[C@@H](NC(=O)Cc3cccs3)[C@H]2SC1,2.12
13,Nc1cc(=O)[nH]c(N)n1,0.0828
14,CC(C)NNC(=O)c1ccncc1,-2.53
15,NC1CCN(c2cccc(Cl)n2)CC1,-2.43
16,CNC[C@H](O)c1cccc(O)c1,-2.53
17,CC1COc2c(N3CCN(C)CC3)c(F)cc3c(=O)c(C(=O)O)cn1c23 (stereo not given),-2.91
